# Only some compounds are listed: those with a hit (about 8% of all), similar ones and a draw of the others.
# SW480 rerep – inducers of DNA re-replication in SW480 colon cancer cells; 1.8% of 340,000 active; SW480 DNA re-replication, Hoechst DNA content imaging, 48 h; Potency, µM (highest dose often 46.1 µM), for the others: at the highest dose re-replication activation, actives largely listed as activators; AID 624297; also: % of control where 0% means no effect; nearly all actives have a fitted effect of over 55% in size
#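 Quantitative HTS format with DMSO vehicle controls; 48 hr drug incubation at 37 C, then 40 min Hoechst staining and scanning imager measurement at 405 nm excitation.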
# HT1080NT lethal – kills 2HG-producing HT-1080-NT fibrosarcoma cells; HT-1080-NT fibrosarcoma viability, CellTiter-Glo ATP luminescence, 48 h; Potency, µM (series often up to 46.1 µM), for the others: at the highest dose activity, negative = less viability, actives largely listed as cytotoxic; 1.6% of 360,000 active; AID 686970;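 also: NT is the 2HG producing partner of a matched IDH1 knockdown line; 0% = DMSO-treated cells and -100% = media-only wells without cells; nearly all actives have a fitted effect of over 55% in size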
#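 A 48-hour cytotoxicity screen used HT-1080-NT cells plated 2 hours before compound delivery. ATP-based CellTiter-Glo luminescence measured viability, normalized to DMSO and no-cell controls.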
# KB-V1 cytotox – kills drug-selected multidrug resistant KB-V1 cells | KB-V1 MDR cells viability, CellTiter-Glo, 72 h | Potency, µM (series often up to 46.1 µM), actives largely listed as cytotoxic | 3.4% of 400,000 active | AID 1347076; also: % is scaled to controls: 0 for no effect and ±100 for the full control effect; nearly all actives have a fitted effect of over 60% in size
#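 qHTS viability screen in drug-selected KB-V1 MDR cells: 72 h compound treatment at 37 degrees C, ATP luminescence end point.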
# HT1080 IDH1KD tx – HT-1080 IDH1 knockdown cell toxicity (counter line); HT-1080 IDH1 knockdown viability, ATP luminescence, 48 h; Potency, µM (doses to about 46.1 µM), inactives show at the highest dose activity, negative = toxicity, most hits filed as cytotoxic; 2% of 360,000 active; AID 686971;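 also: 0% = DMSO wells and -100% = cell-free medium wells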
#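 In this qHTS, HT-1080 cells depleted of IDH1 are exposed for 48 h at 37 °C to compound titrations. Toxicity is scored from CellTiter-Glo luminescence, with DMSO as full viability and medium alone as none.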
# KB-3-1 cytotox – KB-3-1 parental cell cytotoxicity; KB-3-1 viability, CellTiter-Glo ATP luminescence, 72 h; Potency, µM (highest dose often 46.1 µM), most hits filed as cytotoxic; 1.4% of 400,000 active; also: % is scaled to controls: 0 for no effect and ±100 for the full control effect; nearly all actives have a fitted effect of over 60% in size
#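 Luminescent ATP read-out (CellTiter-Glo) measures survival of drug-naive KB-3-1 cells after 72 h compound exposure at 37 °C. Titration series was screened from lowest to highest concentration, with DMSO vehicle plates as background controls.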
# MCF10A rereplic – induces DNA re-replication in MCF 10a normal breast cells; AID 624296; 2.9% of 350,000 active; Potency, µM (highest dose often 46.1 µM), without a hit: top-dose activity, positive = re-replication, hits mostly activators; MCF 10A DNA re-replication, Hoechst nuclear intensity, 48 h; also: % of control where 0% means no effect; nearly all actives have a fitted effect of over 50% in size
# Active calls of the source: *; i = inactive; ? = inconclusive; · = no result given; ! = not confirmed by another sample; [ ] = another dose, or the depositor's remark. Calls follow the shape of the dose curve; as a rule, active = well fitted curve in the direction sought with a large enough effect; inconclusive = small, poorly fitted or top-dose-only effect, or another doubt; inactive = no such curve, though single readings can be large; an effect the other way counts as inactive or inconclusive. Potency is read from the fitted curve at half-maximal effect.
SMILES,SW480 rerep,HT1080NT lethal,KB-V1 cytotox,HT1080 IDH1KD tx,KB-3-1 cytotox,MCF10A rereplic
Cc1cccn2c(=O)c3cc(C(=O)NC4CCCCC4)c(=N)n(CCN4CCOCC4)c3nc12,?,0%,i,16%,i,?
CCN(c1cccc(C)c1)S(=O)(=O)c1cc2c(cc1C)n(C)c(=O)c(=O)n2C,·,·,?,·,i,·
O=C(CCCn1c(=O)c2sccc2n(Cc2ccc(F)cc2)c1=O)NCc1ccco1,6%,10µM*,i,?,?,6%
CCCN(C(=O)c1cc2c(=O)n(CC)c3ccccc3c2s1)c1ccccc1F,·,·,i,·,i,·
CCOC(=O)Cc1cnc(NC(=O)CSc2nc3ncnc(N)c3[nH]2)s1,?,-5%,?,-7%,i,0.65µM*
Cc1ccccc1N1C(=O)[C@@H]2Cc3ccccc3CN2C1=O,-6%,-11%,16µM*,-6%,i,7%
CC(Oc1ccccc1)C(=O)N(CCC1=CCCCC1)c1c(N)n(Cc2ccccc2)c(=O)[nH]c1=O (stereo not drawn),?,23µM*,i,?,i,?
Nc1c(-c2ccccc2)cnc2c(-c3ccccc3)cnn12,6%,9%,i,0%,i,3%
CCOc1ccc(-n2c(-c3ccc(Br)cc3)c[n+]3c2CCCCC3)cc1,0%,8.2µM*,i,?,?,?
Cc1ccc(-c2nnc(SCC(=O)Nc3ccc4c(c3)oc3ccccc34)n2C)c(Cl)c1,0%,?,2.6µM*,-4%,i,9%
O=C(Nc1cccc(N2C(=O)C3C4C=CC(C4)C3C2=O)c1)c1cccs1 (stereo not drawn),-4%,-1%,i,-1%,i,0.82µM*
Cc1ccccc1SCC(=O)NNC(=O)c1ccccc1O,13µM*,-24%,i,-26%,i,-8%
CCN(CC)c1ccc(C2=NNC(=O)CC2C)cc1[N+](=O)[O-] (stereo not drawn),0%,8%[9.24 µM],?,?,0.21µM*,10%
CC(C)(C)OC(=O)N1CCC(c2c(C(=O)NCC3CCN(C4CCCC4)C3)cnn2-c2cccc(Cl)c2)CC1 (stereo not drawn),?,?,i,18µM*,i,?
CCOc1ccc(C(=O)N[C@H](C(=O)N2CCN(c3ncccn3)CC2)C(C)C)cc1,·,4%,i,4%,i,·
CCCCCn1c(=NC(=O)c2ccco2)c(C(=O)OCC)cc2c(=O)n3ccccc3nc21,?,8%,5.2µM*!,5%,i,?
O=C(CNC(=O)N1CC(=O)Nc2ccccc21)NCCc1cccc(F)c1,-9%,-7%,i,1%,i,-3%
CC(=O)Nc1ccccc1-c1nc2ccccc2n(CC(=O)c2ccc(C)c(C)c2)c1=O,·,·,i,·,i,·
O/N=C(/C[n+]1cccc(Br)c1)c1ccc2ccccc2c1,·,·,i,·,i,·
O=c1cc(CSc2nnc(-c3cccs3)n2Cc2ccccc2)nc2sc3ccccc3n12,-3%,-19%,?,26µM*,i,11%
COc1cccc(-n2c(SCc3cccc(C)c3)nc3c([nH]c4ccccc43)c2=O)c1,·,·,i,·,i,·
O=C(OCc1ccc(O)cc1)c1c(-c2ccsc2)oc2ccc(N3CCOCC3)cc12,21µM*,?,?,?,?,21µM*
Nc1ccc(-c2cc3ccccc3[nH]2)cc1,·,·,i,·,?,·
Fc1ccc2cc(-c3ccsc3)ncc2c1,-2%,16%,i,17%,i,-7%
Cc1cc(NC(=O)CSc2[nH]c(=O)cc(C(F)(F)F)c2C#N)no1,-16%,4%,i,8%,i,2%
SMILES,SW480 rerep,HT1080NT lethal,KB-V1 cytotox,HT1080 IDH1KD tx,KB-3-1 cytotox,MCF10A rereplic
COc1ccc(C(=O)NCc2ccc3c(c2)CCN3C(=O)c2cccc(C)c2)cc1OC,·,·,i,·,i,·
Cc1ccc(OCC(=O)N2CCN(c3nnc(-c4ccc(C)cc4)c4ccccc34)CC2)cc1,?,14µM*,2.6µM*,?,16µM*,?
NC(=O)c1cccc(Nc2nc(C(N)Cc3ccc(C(F)(F)F)cc3)cs2)n1 (stereo not drawn),·,7.3µM*,i,?,?,·
CCOC(=O)C1CCc2c(ccc3ccccc23)N1CCC#N (stereo not drawn),·,-14%,?,-26%,?,·
CCOCc1cnc(C)nc1NCC(=O)c1c(C)[nH]c2cc(C)ccc12,-6%,?,i,-2%[9.24 µM],16µM*,0%
COc1cccc(C2c3cc4c(cc3OC(NNC(N)=O)C2C)OCO4)c1O (stereo not drawn),8.2µM*,4.6µM*,4.6µM*,6.5µM*,1.5µM*,3.3µM*
CCOc1ccc2nc(N(CCN(C)C)C(=O)c3cc4ccccc4cc3OC)sc2c1,116%,-2%,?,-11%,?,2%
CCCN(Cc1cc2cc(C)ccc2[nH]c1=O)C(=O)c1cccc(OC)c1,18%,-13%,7.3µM*,-14%,16µM*,14%
COC(=O)C(C)Sc1ncnc2c1c(-c1ccccc1)cn2-c1ccc(F)cc1 (stereo not drawn),·,·,i,·,i,·
Cc1cccc(-n2cc(CN(C)Cc3nccn3C)c(-c3cccc(F)c3)n2)c1,18µM*,?,i,?,i,?
Cc1cccc(-c2noc(-c3ccc(NCC4CCCO4)c([N+](=O)[O-])c3)n2)c1 (stereo not drawn),·,·,i,·,i,·
CC(=O)c1cccc(Nc2c3c(nc4ccccc24)CCC3)c1,5.8µM*,5.8µM*,i,2.6µM*,1.8µM*,?
COc1cc(C(=O)Nc2nnc(CC(C)C)s2)c([N+](=O)[O-])cc1OC,-86%,-1%,i,-2%,i,-7%
CCOc1ccc2nc(NS(=O)(=O)c3ccc(NC(C)=O)cc3)sc2c1,-1%,2%,i,15%,i,14%
CC(C)(C)c1cc(C(=O)N2CCc3ccccc3C2)ccn1,-12%,0%,i,-4%,i,-7%
CCn1c(=O)n(CC)c2cc(S(=O)(=O)N3CCC(c4ccccc4)CC3)ccc21,-2%,?,23µM*,-24%,i,-5%
COc1cccc(C(=O)Nc2nnc(S(=O)(=O)N(C)Cc3ccccc3)s2)c1,12µM*,-15%,i,-14%,i,3%
CC1Cc2ccccc2N1C(=O)c1ccc(N2CCCCC2)c([N+](=O)[O-])c1 (stereo not drawn),22%,6%,13µM*,3%,i,12%

# Source: PubChem
